Screens from PubChem BioAssay.
HCMV inh – qHTS Assay for inhibitors of the human cytomegalovirus (HCMV); HFF cells, HCMV-luciferase reporter, 72 h; active compounds read low; actives 4.5% (n = 410,000); activity change, negative = inhibition, % at 57.5 µM; in the data active means activity change below about -60%; inconclusive means no clear call, values can overlap the other calls; inactive means above about -39%
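Compounds were evaluated in HFFs infected with an HCMV luciferase reporter virus (MOI 1 PFU/cell). Luciferase in lysates collected 72 h post infection served as the replication measure.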
LASV entry inh – qHTS for Inhibitors of binding or entry into cells for Lassa Virus; Lassa virus pseudotype entry inhibition, cell reporter; Potency, µM (top dose mostly 37.9 µM), usual class: inhibitors; actives 1.2% (n = 300,000); AID 540256, 2011; calls by dose curve; tested in HEK293 cells; further: nearly all actives have a fitted effect of over 50% in size
FMDV antiviral – High Throughput Screening for Foot and Mouth Disease Virus Antivirals | FMDV antiviral cell-based qHTS | Potency, µM (highest dose often 57.9 µM), hits mostly inhibitors | actives 1.2% (n = 410,000) | AID 1159524, 2015; calls by dose curve; tested in HEK293T cells; further: read-out not given here; nearly all actives have a fitted effect of over 45% in size
MARV entry inh – qHTS for inhibitors of binding or entry into cells for Marburg Virus; Marburg virus pseudotyped entry inhibition, cell reporter; Potency, µM (top dose mostly 37.8 µM), most hits filed as inhibitors; actives 1.8% (n = 300,000); AID 540276, 2011; calls by dose curve; tested in HEK293 cells
HCV inhibitor – qHTS Assay for Inhibitors of Hepatitis C Virus (HCV). Huh7.5.1 HCVcc-Cre infection, luciferase reporter, 44 h. Potency, µM (titrated, usually from 41.8 µM), usual class: inhibitors. actives 3.4% (n = 340,000). AID 651820, 2012; active means well fitted inhibition curve with a large enough effect; inconclusive means small, poorly fitted or top-dose-only effect, or another doubt; inactive means no such curve, though single readings can be large or run the other way
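1,000 cells/well; 4 h culture; + compound; + HCVcc-Cre (~0.5 moi); 44 h; luciferase substrate, RT 15 min; read 15 sec.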
SARS PLpro yeast – qHTS of Yeast-based Assay for SARS-CoV PLP. Potency, µM (titrated, usually from 32.9 µM), usual class: activators. actives 0.19% (n = 330,000). AID 485353, 2010. S. cerevisiae expressing SARS-CoV PLpro, growth rescue; calls by dose curve; further: nearly all actives have a fitted effect of over 55% in size
A number is an active result; . = inactive; ? = inconclusive; / = no result shown. Hits are enriched below; roughly 8% of the tested compounds scored in any of these assays.

SMILES	HCMV inh	LASV entry inh	FMDV antiviral	MARV entry inh	HCV inhibitor	SARS PLpro yeast
Cc1nn(Cc2ccccc2Cl)c(Cl)c1C(=O)O	.	.	.	.	.	.
CCN(C(=O)CSc1nc2ccccc2n1CC(=O)Nc1ccc(F)cc1F)c1ccccc1	.	11µM	.	/	/	/
COc1ccccc1N(C(=O)CCl)c1cn(C(C)=O)c2ccccc12	-97	/	18µM	/	?	.
COc1ccc(/C=N\NC(=O)c2ccccc2F)cc1COc1ccc(F)cc1F	-80	?	.	?	?	.
Cc1ccc(-c2n[nH]c(=S)c3ccccc23)cc1S(=O)(=O)NCC1CCCO1 (centres undefined)	-62.9	.	.	.	?	.
CCC(C)NC(=O)c1ccc(-n2c(-c3ccccc3)cc3c2CCCC3)cc1 (centres undefined)	.	?	.	/	/	/
Cc1ccc(NC(=O)CSc2ccccc2)cc1S(=O)(=O)N1CCCCC1	?	?	?	?	13µM	.
O=C1NC(=O)N(CCc2ccc(F)cc2)C(=O)/C1=C/c1ccco1	.	.	.	.	.	.
COC(=O)c1ccc(/C=C(\C#N)C(=O)NC(C)c2ccccc2)cc1 (centres undefined)	-95	/	?	.	11µM	.
O=C(NCc1cccc(Br)c1)C1CC(c2ccccc2[N+](=O)[O-])=NO1 (centres undefined)	.	/	.	/	.	/
CC(C)n1cnnc1SCC(=O)Nc1cccc(S(=O)(=O)N(C)c2ccccc2)c1	.	/	.	/	?	.
CC1(C)O[C@@H]2[C@H](O1)[C@@H](COS(=O)(=O)O)O[C@H]2n1c(=S)[nH]c2c(=O)[nH]c(N)nc21	.	/	.	/	.	.
COC(=O)CSc1nnc(-c2ccc(OC)c(OC)c2)o1	.	.	.	.	.	.
CC(C)C(NC(=O)Cc1ccccc1)C(=O)N1CCN(c2cccc(Cl)c2)CC1 (centres undefined)	-101	/	?	/	11µM	.
CCC(C)NC(=O)c1cn(CC)c2cc(N3CCN(C(=O)c4ccco4)CC3)c(F)cc2c1=O (centres undefined)	.	?	.	.	14µM	.
COc1ccc(-n2nnnc2SCC(=O)N2CCOCC2)cc1	.	/	.	/	.	.
COc1ccc(-c2[nH]ncc2C(=O)NCc2ccc(F)cc2)cc1	.	/	.	.	/	/
Cc1ccc(/C=C2/NC(=O)N(Cc3ccccc3F)C2=O)o1	-72.3	.	.	.	.	.
NC(=O)c1oc2ccccc2c1NC(=O)c1ccc([N+](=O)[O-])o1	-102.2	?	.	?	?	.
CC1c2ccccc2-c2ccccc2N1C (centres undefined)	.	.	.	.	13µM	/
O=[N+]([O-])c1ccc(-c2ccc(S(=O)(=O)NCCN3CCCC3)cc2)cc1	-71	?	.	18µM	10µM	.
CCC(=NCCc1c[nH]c2ccccc12)c1c(O)n(-c2ccc(C)cc2)c(=O)[nH]c1=O	.	1.8µM	.	?	.	.
C=CCC[C@H](Cc1ccc(F)cc1)C(=O)OC[C@@H](Cc1c[nH]c2ccccc12)NC(=O)[C@H](CC=C)CC(=O)N(CCO)Cc1ccccc1	.	/	40µM	/	?	.
CC(=O)c1ccc(NC(=O)Nc2ncn(Cc3cccc(C)c3)n2)cc1	.	0.65µM	.	.	.	.
CCOC(=O)Cc1csc(NC(=O)c2ccc(C)cc2)n1	.	/	.	.	.	.
SMILES	HCMV inh	LASV entry inh	FMDV antiviral	MARV entry inh	HCV inhibitor	SARS PLpro yeast
CC(=O)Nc1ccc(S(=O)(=O)NCCOc2ccc(Cl)cc2C)cc1	-74	.	.	?	.	.
O=C(Cc1csc2nc(-c3ccccc3)cn12)NCc1ccc(F)cc1	.	?	.	/	/	/
Cn1c(=O)n(C)c2cc(N3CCCCC3)c(NC(=O)c3ccc(C(C)(C)C)cc3)cc21	.	.	?	.	/	/
CCOC(=O)Cn1c(=O)n(-c2cccc(Cl)c2)c2nc(-c3ccccc3Cl)nc(C(N)=O)c21	.	.	.	/	/	/
CC1(C(=O)Nc2ccc3c(c2)OCCO3)CCN1C(=O)c1cccc(F)c1 (centres undefined)	.	/	.	/	/	/
CCOc1ccc(N/C(SCc2cccc([N+](=O)[O-])c2)=C(/C#N)C(N)=O)cc1	?	.	?	.	.	.
